# Measured values from PubChem BioAssay (NCATS).
# Records with an inconclusive call do not appear. A call without a number means that no potency is given here. Values without a mark were called inactive. Calls of active or inactive are those of the source. The call rests on the fitted dose curve; in most records, active means well fitted curve in the direction sought with a large enough effect; inconclusive means small, poorly fitted or top-dose-only effect, or another doubt; inactive means no such curve, though single readings can be large; an effect the other way counts as inactive or inconclusive.
# Experiments:
# [1] = test system: CRL-7250; assay: Cytotoxic Profiling of Annotated Libraries Using Quantitative High-Throughput Screening (AID 1296008); conditions: Five cell lines viability, CellTiter-Glo ATP luminescence, 48-72 h; max response: hits give low values; further: nearly all actives have a fitted effect of over 60% in size
# Procedure, shortened: (§1)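 Cells exposed to compounds for 48 or 72 hr at 37 degrees Celsius. Viability read as ATP-coupled luminescence with CellTiter-Glo after 10 min at room temperature.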
# [2] = test system: HEK293; assay: as above; conditions: Five cell lines viability, CellTiter-Glo ATP luminescence, 48-72 h; max response: hits give low values
# Procedure, shortened: as §1
# [3] = test system: HaCat; assay: as above; conditions: Five cell lines viability, CellTiter-Glo ATP luminescence, 48-72 h; max response: hits give low values
# Procedure, shortened: as §1
# [4] = test system: KB-3-1; assay: as above; conditions: Five cell lines viability, CellTiter-Glo ATP luminescence, 48-72 h; max response: hits give low values
# Procedure, shortened: as §1
# [5] = test system: NIH3T3; assay: as above; conditions: Five cell lines viability, CellTiter-Glo ATP luminescence, 48-72 h; max response: hits give low values
# Procedure, shortened: as §1
# [6] = test system: MCC-13; assay: qHTS assay to identify novel small-molecules to repurpose for Merkel cell carcinoma treatment (AID 1296009); conditions: MCC and control cell lines, CellTiter-Glo viability, 72 h; series mostly up to 46 µM; further: nearly all actives have a fitted effect of over 60% in size
# Procedure, shortened: (§2)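 Cells were incubated with compound for 72 hr at 37 degree celsius before CellTiter-Glo addition. Luminescence was normalized with no-cell wells as full cytotoxicity and DMSO as baseline.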
# [7] = test system: MCC-26; assay: as above; conditions: MCC and control cell lines, CellTiter-Glo viability, 72 h; series mostly up to 46 µM
# Procedure, shortened: as §2
# [8] = test system: MKL-1; assay: as above; conditions: MCC and control cell lines, CellTiter-Glo viability, 72 h; series mostly up to 46 µM
# Procedure, shortened: as §2
# [9] = test system: MKL-2; assay: as above; conditions: MCC and control cell lines, CellTiter-Glo viability, 72 h; series mostly up to 46 µM
# Procedure, shortened: as §2
# [10] = test system: UISO; assay: as above; conditions: MCC and control cell lines, CellTiter-Glo viability, 72 h; series mostly up to 46 µM
# Procedure, shortened: as §2
# [11] = test system: WaGa; assay: as above; conditions: MCC and control cell lines, CellTiter-Glo viability, 72 h; series mostly up to 46 µM
# Procedure, shortened: as §2
# [12] = test system: C33A; assay: Primary qHTS to identify gynecologic anti-cancer compounds using libraries of approved drugs and bioactive compounds (AID 1345084); conditions: Gynecologic cancer cell panel viability, ATPlite luminescence, 48 h; series mostly up to 57.5 µM; further: nearly all actives have a fitted effect of over 55% in size
# Procedure, shortened: (§3)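 Five-point cytotoxicity, 48 h drug exposure at 37 C, 5% CO2, on cells seeded 16 h beforehand. ATP content read by ATPlite luminescence.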
# [13] = test system: CAOV3; assay: as above; conditions: Gynecologic cancer cell panel viability, ATPlite luminescence, 48 h; series mostly up to 57.5 µM
# Procedure, shortened: as §3
# [14] = test system: CASKI; assay: as above; conditions: Gynecologic cancer cell panel viability, ATPlite luminescence, 48 h; series mostly up to 57.5 µM
# Procedure, shortened: as §3
# [15] = test system: Es-2; assay: as above; conditions: Gynecologic cancer cell panel viability, ATPlite luminescence, 48 h; series mostly up to 57.5 µM
# Procedure, shortened: as §3
# [16] = test system: HeLa; assay: as above; conditions: Gynecologic cancer cell panel viability, ATPlite luminescence, 48 h; series mostly up to 57.5 µM
# Procedure, shortened: as §3
# [17] = test system: W2; assay: qHTS profiling for inhibitors of Plasmodium falciparum proliferation (AID 504749); further: nearly all actives have a fitted effect of over 60% in size; further: potency means the concentration at half of the fitted maximal effect; conditions: P. falciparum in erythrocytes, SYBR Green DNA, 72 h; series mostly up to 28.7 µM
# Procedure, shortened: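 Readout was DNA-dye fluorescence from lysed cultures, ex 485/em 535 nm. Parasitized red cells had grown 72 h with compound; data scaled between 0.29 uM artemisinin and DMSO wells and corrected using vehicle-only plates.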
Structure (SMILES),max response [1],max response [2],max response [3],max response [4],max response [5],Potency [6],Potency [7],Potency [8],Potency [9],Potency [10],Potency [11],Potency [12],Potency [13],Potency [14],Potency [15],Potency [16],Potency [17]
C[N+]12CCC(CC1)C(OC(=O)C(O)(c1ccccc1)c1ccccc1)C2 (centres undefined),3.27%,-6.95%,-16.2%,1.71%,0.982%,inactive,inactive,inactive,inactive,inactive,inactive,inactive,inactive,inactive,inactive,inactive,–
CN(C)C(=O)Nc1ccc(Cl)c(Cl)c1,2.46%,3.61%,-27.1%,-25.2%,-5.25%,inactive,inactive,inactive,inactive,inactive,inactive,inactive,inactive,inactive,inactive,inactive,–
CC(O)Cn1cnc2c1c(=O)n(C)c(=O)n2C (centres undefined),2.85%,1.15%,-17.4%,13.1%,-9.57%,inactive,inactive,inactive,inactive,inactive,inactive,inactive,inactive,inactive,inactive,inactive,–
O=C(O)CCC(=O)Nc1ccc(S(=O)(=O)Nc2nccs2)cc1,-7.17%,-13.9%,-28.4%,14.8%,-7.15%,inactive,–,inactive,inactive,inactive,inactive,inactive,inactive,inactive,inactive,inactive,inactive
CCc1oc2ccccc2c1C(=O)c1cc(I)c(O)c(I)c1,-2.92%,-23.3%,-7.93%,-18.7%,-1.15%,inactive,inactive,inactive,inactive,–,inactive,inactive,inactive,inactive,inactive,inactive,inactive
NCCNc1cccc2ccccc12,-3.59%,-7.17%,-24.9%,-12.5%,0.794%,inactive,inactive,–,–,inactive,–,inactive,inactive,inactive,inactive,inactive,–
COc1cc(O)c(C(=O)c2ccccc2)cc1S(=O)(=O)O,1.74%,-6.68%,-4.69%,-4.48%,1.08%,inactive,inactive,inactive,inactive,inactive,–,inactive,inactive,inactive,inactive,inactive,7.57 µM (active)
